Laboratory results taken from PubChem BioAssay AID449762 (Southern Research Specialized Biocontainment Screening …, 2010).
Screen size: about 330,000 compounds; about 1,900 (0.58%) were called active. Inconclusive results (about 4%) are left out. No stated cut-off is given here; in the data, inconclusive means inhibition above about 70% without an active follow-up result; inactive means below that. These entries were drawn from the full list. Measured potencies and affinities stand elsewhere.

Assay: M. tuberculosis growth inhibition, HTS (AID 449762);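 further: bacterial growth assessed after seven days of incubation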
Conditions: M. tuberculosis H37Rv growth inhibition, 7H9 media; at 25 µM; hits give high values

Compound | inhibition
CC(C)(C)n1nnnc1C(c1ccc(Cl)cc1)N1CCCc2ccccc21 (stereo not drawn) | -4.81% (inactive)
N#C/C(=N\Nc1ccccc1)C(N)=S | 2.54% (inactive)
N#C/C(=N\Nc1ccc(Cl)cc1)C(N)=S | 59.5% (inactive)
Cc1ccc(C)c(N=Nc2nc3ccccc3n2C)c1 | -4.4% (inactive)
Cn1c(NN=O)nc2ccccc21 | 0.37% (inactive)
CCCCCc1ccc(-c2cn(CN3C(=O)c4ccccc4C3=O)nn2)cc1 | -0.74% (inactive)
COC(=O)c1cc(COC(=O)c2ccc3ccccc3n2)oc1C | 5.66% (inactive)
O=C(Cc1ccc([N+](=O)[O-])cc1)Nc1ccc(Cl)cc1 | -3.64% (inactive)
CCc1cccc(NC(=O)Cc2ccc([N+](=O)[O-])cc2)c1 | -1.32% (inactive)
Fc1ccc(CSc2ccc3nnc(-c4cccnc4)n3n2)cc1 | -5.63% (inactive)
Cn1c(-c2ccc(=O)[nH]c2)nc2ccccc21 | -2.91% (inactive)
COC(=O)CC(NC(=O)c1ccco1)c1cccc2ccccc12 (stereo not drawn) | -11% (inactive)
C[C@]12CC[C@@H]3c4ccc(O)cc4CC[C@H]3[C@@H]1CC[C@@H]2OC(=O)CCC(=O)O | 5.59% (inactive)
CC(=O)O[C@H]1CC[C@H]2[C@@H]3CCc4cc(O)ccc4[C@H]3CC[C@]12C | 3.79% (inactive)
COc1ccc(/C=N/NC(=O)c2nonc2C)cc1 | 5.08% (inactive)
COc1ccc(CCNC(=O)CSc2nn(-c3ccccc3)c(=S)s2)cc1 | -1.49% (inactive)
COc1ccc(C(=O)N(Cc2ccco2)C(C(=O)NC2CCCC2)c2ccc(O)cc2)cc1OC (stereo not drawn) | -4.43% (inactive)
O=C(NC1CCCCC1)C(c1ccc2ncccc2c1)N(Cc1ccc2c(c1)OCO2)C(=O)c1cccs1 (stereo not drawn) | 7% (inactive)
COc1cc(C(=O)Nc2ccc3nc4n(c(=O)c3c2)CCCC4)ccc1Br | 0.83% (inactive)
O=[N+]([O-])c1ccc(N2CCN(Cc3ccccc3)CC2)s1 | 62.1% (inactive)
O=[N+]([O-])c1ccc(CN2CCCCCC2)s1 | -2.04% (inactive)
CC(=O)N(CC1CCCO1)c1nnc(-c2cnccn2)s1 (stereo not drawn) | -7.32% (inactive)
CCCOC(=O)C[N+](C)(C)CCOC1CC2CCC1(C)C2(C)C (stereo not drawn) | -2.27% (inactive)
CCOC(=O)C[N+](C)(C)CCOC1CC2CCC1(C)C2(C)C (stereo not drawn) | 0.01% (inactive)

Compound | inhibition
CCN(CC)c1ccc(C=NCCNS(=O)(=O)c2ccc(C)cc2)cc1 | -5.21% (inactive)
CCOc1cc(/C=N/Nc2nc3ccccc3[nH]2)cc(Br)c1OCC(=O)N(C)C | 54.1% (inactive)
CCOc1cc(/C=C2\COc3ccccc3C2=O)ccc1OCC(=O)N(C)C | 36.2% (inactive)
Nn1c(SCC(=O)Nc2ccccc2)nnc1C1CCCCC1 | -4.13% (inactive)
CCO[C@H]1OC(C(=O)NC2CC2)=C[C@@H](c2csc3ccccc23)[C@@H]1CCCO | 2.79% (inactive)
O=C(CC1C(=O)NCCN1Cc1c(F)cccc1Cl)NC1CCCC1 (stereo not drawn) | -8.1% (inactive)
O=[N+]([O-])c1cc(Cl)ccc1N1CCN(c2cccc(C(F)(F)F)c2)CC1 | 12% (inactive)
CN(C)CCCN(C(=O)c1ccc(S(=O)(=O)N2CCc3ccccc32)cc1)c1nc2ccc(F)cc2s1 | 2.5% (inactive)
CN(C)CCCN(C(=O)c1ccc(S(=O)(=O)N2CCc3ccccc32)cc1)c1nc2ccc(Cl)cc2s1 | 6.05% (inactive)
COc1ccccc1NC(=S)N(Cc1ccc(C(=O)O)cc1)Cc1ccc(OC)c(OC)c1 | 1.31% (inactive)
O=C(NCc1n[nH]c(=S)n1-c1ccc(F)cc1)c1ccc(S(=O)(=O)N2CCCCC2)cc1 | 0.39% (inactive)
CCCNC(=O)c1ccc(Cn2cc(-c3ccc(OC)cc3)nc2C(C)N)cc1 (stereo not drawn) | -9.06% (inactive)
Cc1ccc(CNC(=O)c2ccc(Cn3cc(-c4ccc(C)cc4)nc3-c3ccncc3)cc2)cc1 | 8.49% (inactive)
O=C(NCCc1ccccc1Cl)C1CCC(=O)N(C2CCCCCC2)C1 (stereo not drawn) | 4.37% (inactive)
COc1cc(OC)cc(C(=O)NCCSC2CCCCC2)c1 | 1.7% (inactive)
C=CCc1ccccc1OCC(O)CN1CCN(c2ccc(C)cc2)CC1 (stereo not drawn) | 8.24% (inactive)
COC(=O)c1ccccc1C(=O)N(Cc1cccnc1)CC1CCCN(C2CCCCC2)C1 (stereo not drawn) | 2.83% (inactive)
O=C(c1cc2ccccc2[nH]1)N(Cc1cccnc1)CC1CCCN(C2CCCCC2)C1 (stereo not drawn) | 58% (inactive)
CCN(C(=O)c1ccccc1F)c1nc(-c2ccc(OC)cc2)cs1 | 5.39% (inactive)
CCOC(=O)CCc1c(C)c2ccc(OCC(=O)OC(C)C)cc2oc1=O | 26.9% (inactive)
CCc1c(C)c2ccc(OCC(N)=O)cc2oc1=O | 4.28% (inactive)
COCCCNc1nc2cc(OC)c(OC)cc2c2nc(-c3ccccc3)nn12 | 13% (inactive)
CCN(CC)CCCNc1nc2ccccc2c2nc(-c3ccncc3)nn12 | -0.63% (inactive)
CCCCCCCCCCCC(=O)N1CC(=O)NC(=O)C1 | -0.85% (inactive)

Compound | inhibition
CC(C)CCN1CC(=O)N2[C@@H](Cc3c([nH]c4ccccc34)C2(C)C)C1=O | 1.66% (inactive)
c1ccc(Oc2nc(-c3cccnc3)nc3ccccc23)cc1 | 13.2% (inactive)
Cc1ccc(Oc2nc(-c3cccnc3)nc3ccccc23)c([N+](=O)[O-])n1 | 3.26% (inactive)
Cc1cc(=O)oc2cc(OCC(=O)N3CCN(C(C)c4ccccc4)CC3)c(Cl)cc12 (stereo not drawn) | -5.58% (inactive)
CCC(C)N1CCN(C(=O)Cc2ccccc2)CC1 (stereo not drawn) | 4.3% (inactive)
Cc1ccc(NC(=O)CN(C)C(=O)c2cccc(S(=O)(=O)NCc3ccccc3)c2)cc1 | 2.27% (inactive)
CCOc1ccc(CCNC(=O)c2ccc(CS(=O)Cc3ccc(Cl)cc3)o2)cc1 (stereo not drawn) | -1.24% (inactive)
O=C(NCCc1ccccc1)c1ccc(CS(=O)Cc2ccc(Cl)cc2)o1 (stereo not drawn) | 3.87% (inactive)
CCCn1c(N)cc(=O)n(CCC)c1=O | 8.69% (inactive)
Clc1ccccc1CN1CCN(c2ccccc2Cl)CC1 | -2.43% (inactive)
c1coc(CNc2c3c(nc4ncnn24)CCCC3)c1 | -6.82% (inactive)
COc1cccc(-c2cc3nc4c(c(N5CCC6(CC5)OCCO6)n3n2)CCCC4)c1 | 12.8% (inactive)
CN(C)CCCNc1c2c(nc3cc(-c4cccc(F)c4)nn13)CCC2 | 1.49% (inactive)
Clc1cccc(-c2cc3nc4c(c(N5CCOCC5)n3n2)CCCC4)c1 | 58.9% (inactive)
C(=NCCCN1CCOCC1)c1ccc2c(c1)OCO2 | -12.4% (inactive)
COc1cc(NC(=O)C23CC4CC(C2)CC(n2nnc(C)n2)(C4)C3)c(OC)cc1Cl | 2.98% (inactive)
COc1cc2cc(C(c3nnnn3C3CCCC3)N3CCc4ccccc43)c(=O)[nH]c2cc1OC (stereo not drawn) | 0.64% (inactive)
CCC(C)(C)n1nnnc1C(c1cc2cc(OC)ccc2[nH]c1=O)N1CCc2ccccc21 (stereo not drawn) | 64.6% (inactive)
COc1ccc(CN2CCCC(C(=O)c3ccc(Cl)cc3)C2)cc1Cn1cccn1 (stereo not drawn) | -5.07% (inactive)
COc1ccc(CN2CCCC(C(=O)c3cccc(OC(C)C)c3)C2)cc1Cn1cccn1 (stereo not drawn) | -6.67% (inactive)
CCCNC1=C(C)C(=O)C2=C(C1=O)C(COC(N)=O)[C@]1(OC)C3NC3CN21 (stereo partly drawn) | -1.51% (inactive)
COC12C(COC(N)=O)C3=C(C(=O)C(C)=C(N)C3=O)N1CC1C2N1C (stereo not drawn) | 100% (inactive)
CC(=O)N1CCN(c2ccc(NC(=S)NC(=O)/C=C/c3ccccc3)cc2)CC1 | 1.44% (inactive)
Cn1c(/C=N/O)nc2ccccc21 | -1.93% (inactive)

Compound | inhibition
CCOC(=O)c1ccccc1N=Cc1c(O)c2ccccc2oc1=O | 5.1% (inactive)
COC(=O)c1cc(N=Cc2c(O)c3ccccc3oc2=O)cc(C(=O)OC)c1 | -16.3% (inactive)
CCOC(=O)c1ccc(N=Cc2nc(-c3ccccc3)oc2OC(C)=O)cc1 | 39.2% (inactive)
COc1ccc(C(O)c2ncc(C(F)(F)F)cc2Cl)cc1 (stereo not drawn) | 12.8% (inactive)
Cc1cc(C(=O)N/N=C2\CC(=O)CC(C)(C)C2)c2ccccc2n1 | 5.98% (inactive)
COCCn1c(NCc2ccc(C)cc2)nc2c1c(=O)[nH]c(=O)n2C | 2.2% (inactive)
COc1cccc(NC(=O)C2CCCO2)c1 (stereo not drawn) | 0.33% (inactive)
CC(C)CC1Nc2ccc(C(=O)NCCCN3CCOCC3)cc2NC1=O (stereo not drawn) | 7.57% (inactive)
CCc1nc2c(C#N)c(-c3ccc(Cl)cc3)ccn2n1 | -11.1% (inactive)
N#Cc1c(-c2ccc(Cl)cc2)ccn2nc(CCC(=O)O)nc12 | 0.53% (inactive)
O=C(COC(=O)CNC(=O)c1cccc(OC(F)F)c1)NCc1ccc2c(c1)OCO2 | 7.07% (inactive)
Cc1ccc(NC(=O)c2cccc(-n3cnnn3)c2)cc1Cl | 4.03% (inactive)
CCN1CC(CN(C)Cc2nc(Cc3ccccc3)no2)CC1=O (stereo not drawn) | 3.14% (inactive)
O=C1c2ccccc2S(=O)(=O)c2cc(C(=O)N3CCN(c4ccccc4)CC3)ccc21 | 4.82% (inactive)
O=C1c2ccccc2S(=O)(=O)c2cc(C(=O)N3CCN(c4ccc(Cl)cn4)CC3)ccc21 | 14% (inactive)
O=C(OCC(=O)N1CCCc2ccccc21)c1cccnc1Cl | 0.07% (inactive)
COC(=O)N/N=C/c1ccccc1 | -2.71% (inactive)
COC(=O)N/N=C/c1ccccc1Cl | -1.15% (inactive)
COc1ccc(NC(=O)CSc2ccccc2)cc1S(=O)(=O)N1CCOCC1 | 9.25% (inactive)
CC(Nc1cc(N2CCN(C(=O)C(C)(C)C)CC2)ccc1[N+](=O)[O-])c1ccccc1 (stereo not drawn) | 6.58% (inactive)
CCCCc1nnc(NC(=O)c2ccc(N3CCCC3=O)cc2)s1 | 0.88% (inactive)
